# CDC25B-CDK2 inh: primary biochemical HTRF screen for blockers of M-phase inducer phosphatase 2 binding to CDK2/cyclin A. z-score (concentration not given with the values). HTRF CDC25B-CDK2/CyclinA binding, anti-His/anti-Flag; stronger effect = higher value. AID 1259370, 2018. 94,000 compounds, 0.72% hits; in the data active = z-score above about 3.2
# HIV TAR-Tat: TAR RNA-Tat peptide displacers, HIV-1, primary screen, biochemical, FRET, FAM/TAMRA-labeled Tat. HIV-1 TAR RNA, Tat peptide displacement FRET; stronger effect = higher value. z-score (test concentration not listed). 100,000 compounds, 0.6% hits. AID 1259389, 2018; active = z-score of 3 or more in at least 2 runs
# * marks the source's active call; other numbers are inactive results; · = not tested or not shown. In the library only some 0.9% were active in any assay of this set; here they are far more common.
SMILES,CDC25B-CDK2 inh,HIV TAR-Tat
O=C(Nc1ccccc1-c1cc2ccccc2[nH]1)NC1CCCC1,·,0.48
Cc1nc2c(c(C)nn2C(C)(C)C)c(C)c1CCC(=O)N1CCc2ccccc21,-0.26,1.31
Oc1ccc(-c2nc(-c3cccs3)c(-c3cccs3)[nH]2)cc1,19.1*,-0.61
O=C1NC(c2cccc(O)c2)c2c1n[nH]c2-c1ccco1 (stereo not given),2.27,-0.63
COC(=O)c1cc(S(=O)(=O)N2c3ccccc3CC2C)c[nH]1 (stereo not given),·,21.6*
CCOC(=O)N1CCc2c(sc3c2C(=O)NC(c2ccc(O)c(OC)c2)N3)C1 (stereo not given),2.92,0.09
Oc1c(Cl)cc(Cl)cc1C=Nc1cccnc1,-0.54,·
COc1ccc(-c2nc3c(c(=O)[nH]2)Cc2cc(Br)cc(OC)c2O3)cc1OC,-0.88,12.7*
COc1ccc(C2=NS(=O)(=O)N(C)C(C(=O)N3CCCC3)=C2)cc1OC,-1.37,1.63
Cc1nc2nc(NC(=O)C(C)(C)C)[nH]n2c(=O)c1C,-0.68,-0.87
CCn1nc(C)c(CNC(=O)Nc2ccc(Cl)cc2)c1C,·,1.15
COc1cc(C2CC(=O)N3CN(Cc4ccco4)CSC3=C2C#N)ccc1O (stereo not given),4.92*,-0.81
O=S(=O)(c1ccc2ccccc2c1)N1CCN(Cc2ccc3c(c2)OCO3)CC1,-0.97,9.03*
COc1ccc2cc(C(=O)Nc3ccc(F)cc3)sc(=O)c2c1OC,0.7,3.9
COc1ccc2c(C(=O)O)cc(=O)[nH]c2c1,-1.18,-0.28
CN1c2ccccc2-c2nc(SCC(=O)Nc3cccc(F)c3)ncc2S1(=O)=O,·,0.77
N#CC1=C2N=C(N)c3ccccc3N2C2=C(C(=O)CCC2)C1c1ccccc1Cl (stereo not given),-0.95,-1.24
Oc1ccc(/C=C/c2ccc(/C=C/c3ccc(O)cc3)c(Br)c2)cc1,-0.23,·
Cc1nc(N2CCN(C)CC2)cc(N2CCN(C(=O)c3ccc(C(C)(C)C)cc3)CC2)n1,-0.19,0.38
O=C(CSc1ncnc2c1sc1cccc(F)c12)NCc1ccco1,·,0.27
COCc1cc(C)nc2sc3c(=O)n(-c4ccccc4C(=O)OC)nnc3c12,-1.49,-0.03
CCOC(=O)c1cc(C#N)c(Oc2ccccc2)nc1C(F)(F)F,22.4*,·
COc1ccc(OC)c(NC(=O)NC(C)c2c(-n3cccc3)sc3c2CCCC3)c1 (stereo not given),-5.06,-0.12
CSc1ccc(C2CC(=O)N3CN(c4ccccc4F)CSC3=C2C#N)cc1 (stereo not given),0.14,2.34
Cc1ccccc1C1CC(=O)N2CN(c3ccccc3F)CSC2=C1C#N (stereo not given),5.11*,-1.21
SMILES,CDC25B-CDK2 inh,HIV TAR-Tat
CC(=O)c1ccc(N2CCN(C(=O)CCCc3nnc4n5nc(C)nc5c5ccccc5n34)CC2)cc1,-1.22,·
COc1ccccc1C1NC(=O)NC(O)(C(F)(F)F)C1C(=O)c1ccccc1 (stereo not given),-0.92,·
Cc1ccc([C@H]2C(C#N)=C(N)Oc3cc(C)oc(=O)c32)o1,-0.62,·
COc1cccc(C2C(C#N)=C3N=C(N)c4ccccc4N3C3=C2C(=O)CCC3)c1 (stereo not given),-1.68,-1.69
CC(=O)N1N=C(c2cc(C)nc3ccccc23)OC1c1cccs1 (stereo not given),·,3.84*
COc1cc2c(cc1OC)C1=C(C#N)CN(CCc3ccccc3)CN1CC2,2.14,0.19
COc1ccc(C2CC(=O)N3CN(CCC(C)C)CSC3=C2C#N)cc1 (stereo not given),-1.23,1.5
O=C(O)c1cc(-c2cc(C(=O)O)c3ccccc3n2)nc2ccccc12,1.55,1.12
CCOc1ccc(Oc2nc(C)nc3sc(C)c(C)c23)cc1,·,7.55*
CCOC(=O)N1CCc2c(sc3c2C(=O)NC(c2ccccc2)N3)C1 (stereo not given),0.33,-0.19
NC[C@H](O)c1ccc(O)c(O)c1,5.87*,27.3*
COc1ccc(CNc2ncnc3sc4c(c23)CCCC4)cc1,-1.7,0.87
O=C(O)COc1ccc2c(c1)C(=O)c1cc(OCC(=O)O)ccc1-2,-0.19,7.22*
c1ccc2c(OCCCOc3cccc4cccnc34)cccc2c1,6.17*,·
COc1cccc(C(=O)Nc2n[nH]c3ccccc23)c1,5.16*,·
CCOC(=O)N1CCN(C(=O)CSc2ccc(-c3ccccn3)nn2)CC1,·,2.1
O=C(NC(NC(=S)Nc1ccccc1Br)C(Cl)(Cl)Cl)c1ccccc1 (stereo not given),1.16,·
Cc1ccc(OCc2cc(=O)n3nc(C)sc3n2)c(C)c1,-1.68,-0.78
Cc1cc(C)cc(NC(=O)CSc2nc3c(cnn3-c3ccc(S(N)(=O)=O)cc3)c(=O)[nH]2)c1,-0.25,·
CCn1nnc2sc3c(c2c1=O)CCC(C(C)(C)C)C3 (stereo not given),-1.16,-0.04
C=CCn1c(COc2ccc(OC)cc2)nnc1SCC(=O)c1ccc(Cl)cc1,·,0.5
COc1cccc(OC)c1C(=O)NN,-2.14,·
C(=C\c1nn2cnnc2s1)/c1ccco1,-0.67,20.8*
O=C1CC(c2cccc(F)c2F)c2c(nc(SCc3ccc(Cl)cc3)[nH]c2=O)N1 (stereo not given),1.28,1.11
CCCCSc1nc2c(c(=O)[nH]1)C(c1ccc(C)cc1)C(C(=O)OC)=C(C)N2 (stereo not given),-2.33,1.35
SMILES,CDC25B-CDK2 inh,HIV TAR-Tat
Nc1cccc(/C=C/c2nc3ccc(N)cc3[nH]2)c1,11.8*,2.04
CCn1nc(-c2ccccc2Br)nc2c(=O)n(C)c(=O)nc1-2,11.5*,0.43
O=C1C2CCCN2C(c2ccc(Cl)cc2)N1c1cccc(Cl)c1 (stereo not given),-1.23,1.35
CCN1CCN(c2cc(N3CCCCC3)c3c4c(onc24)-c2ccccc2C3=O)CC1,1.2,-4.54
Cc1c(C(=O)O)sc2ncnc(NCc3ccco3)c12,·,1.55
N[C@@H](Cc1ccc([N+](=O)[O-])cc1)C(=O)O,-1.48,·
CC(C)Cn1c(=O)c2sccc2n2c(CCCC(=O)NCCC3=CCCCC3)nnc12,·,-0.12
CCOc1cc(C2C(C(=O)OC)=C(C)NC3=C2C(=O)CC(c2ccc(OC)cc2)C3)ccc1O (stereo not given),0.1,1.62
C[C@H](Cc1ccc(O)c(O)c1)[C@@H](C)Cc1ccc(O)c(O)c1,-0.68,·
C/C(=N\N=C1\NC(=O)C(CC(=O)Nc2cccc(C)c2C)S1)c1ccccc1 (stereo not given),-0.89,·
COc1ccc(-c2nnc3c4cc5c(cc4n(Cc4ccccc4F)cc2-3)OCCO5)cc1OC,7.32*,1.11
CCOC(=O)N1CCN(c2cc(NCCOC)c3c4c(onc24)-c2ccccc2C3=O)CC1,-1.43,1.31
Cc1c(C(=O)O)sc2ncnc(Nc3ccc(F)c(Cl)c3)c12,·,20.2*
COCCCN(Cc1ccco1)C(=O)c1oc(=O)c2ccccc2c1-c1ccccc1,-1.32,0.97
Nc1ncn(S(=O)(=O)c2ccccc2)n1,-0.54,·
CC(=O)C(C(C)=O)C1=C([N+](=O)[O-])C(=O)C(=O)c2ccccc21,3.55*,·
COc1ccc(OC)c(-c2noc(CSc3nnc(C)n3-c3ccc(F)cc3)n2)c1,0.83,1.44
Cc1cc2c(NC(=O)c3ccccc3C(=O)O)cccc2nn1,21.4*,·
CCOc1cccc(-c2nc(=S)c3c([nH]2)Oc2c(cccc2OC)C3)c1O,5.27,22.7*
COc1ccc(N2CSC3=C(C#N)C(c4ccc(SC)cc4)CC(=O)N3C2)c(OC)c1 (stereo not given),2.48,-0.01

# Compound activity from PubChem BioAssay.
